From PubChem BioAssay
CRFR2-BP ag – CRF-BP/CRF-R2 complex agonism. HEK293 CRF-R2/CRF-BP, calcium dye fluorescence (FLIPR); percent of saturating CRF peptide response. activation, % at 13.2 µM. AID 588473. 0.46% of 350,000 active;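 active means activation of at least 50%, plus an integration ratio under a set limit after plate pattern correction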
CRFBP-R2 block – antagonists of CRF-binding protein/CRF-R2 receptor complex; HEK293 CRF-R2/CRF-BP, CRF-induced calcium fluorescence; inhibition, % at 11.8 µM; 0.59% of 350,000 active; AID 588475;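 active means inhibition of the ligand-induced calcium signal above about 50% at the single tested concentration, limit read from the data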
NR3A LBD binder – modulates the human NR3A ligand-binding domain; NR3A LBD differential scanning fluorimetry, Tm shift; 0% = protein alone, 100% = glycine-bound protein; Tm shift relative to glycine control, % at 25 µM; 2.5% of 340,000 active; AID 1259313;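 active means melting temperature shift of at least 10% of the positive control shift, at one fixed dose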
TMEM16A act – activates or potentiates the mouse TMEM16A chloride channel. 0.3% of 340,000 active. HEK293 TMEM16A/YFP-H148Q/I152L, iodide quench fluorescence; active compounds read low. B-score at 10 µM;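 active means fluorescence-ratio B-score plate-corrected deviation score at least 3 library SD below zero, with starting fluorescence score within 5 deviations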;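 further: channel opened by trigger with iodide after compound preincubation; score built on the fluorescence ratio of max minus min over baseline; more negative score means more quench and so TMEM16A activation or potentiation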
Target sequence (Q8BHY3 whole entry, looked up): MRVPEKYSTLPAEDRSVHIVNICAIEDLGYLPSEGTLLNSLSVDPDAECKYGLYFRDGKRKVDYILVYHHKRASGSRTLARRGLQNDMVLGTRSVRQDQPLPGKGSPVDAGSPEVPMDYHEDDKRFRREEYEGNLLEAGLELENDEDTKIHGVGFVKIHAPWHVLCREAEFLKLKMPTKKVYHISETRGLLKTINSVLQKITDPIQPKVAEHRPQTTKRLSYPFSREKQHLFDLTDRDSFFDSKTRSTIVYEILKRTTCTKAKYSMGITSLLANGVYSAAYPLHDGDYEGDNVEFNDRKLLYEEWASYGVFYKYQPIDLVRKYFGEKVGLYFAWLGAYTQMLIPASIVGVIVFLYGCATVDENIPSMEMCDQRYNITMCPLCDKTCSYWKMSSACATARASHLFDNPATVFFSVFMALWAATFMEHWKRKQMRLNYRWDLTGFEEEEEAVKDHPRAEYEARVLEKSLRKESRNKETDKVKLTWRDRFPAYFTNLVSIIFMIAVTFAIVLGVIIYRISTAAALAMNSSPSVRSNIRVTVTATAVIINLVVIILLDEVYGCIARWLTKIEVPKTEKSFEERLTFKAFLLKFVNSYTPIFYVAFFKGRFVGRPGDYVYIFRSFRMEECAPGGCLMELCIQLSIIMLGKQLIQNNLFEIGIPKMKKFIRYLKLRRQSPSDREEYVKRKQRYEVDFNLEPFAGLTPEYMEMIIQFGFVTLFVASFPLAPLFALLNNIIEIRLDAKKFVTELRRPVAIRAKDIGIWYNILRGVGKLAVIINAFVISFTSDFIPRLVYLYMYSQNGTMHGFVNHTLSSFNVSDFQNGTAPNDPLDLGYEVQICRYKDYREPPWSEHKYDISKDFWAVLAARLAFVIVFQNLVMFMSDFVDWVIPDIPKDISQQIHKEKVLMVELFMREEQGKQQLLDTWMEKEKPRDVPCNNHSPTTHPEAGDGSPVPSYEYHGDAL
ANO1 block – mouse TMEM16A channel inhibition, primary screen | HEK293 TMEM16A/YFP iodide influx fluorescence, ionomycin | normalized B-score (activity score, 25-100; higher = stronger inhibition) at 10 µM | 1.2% of 310,000 active | AID 588511;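 active means ratio plate-corrected score three or more library SD toward inhibition, starting fluorescence score within five deviations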;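 further: score derived from kinetic fluorescence span divided by baseline fluorescence per well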
MPTP inh – blocks calcium-induced mitochondrial swelling; isolated mouse mitochondria, Ca2+ swelling absorbance, 30 min; inhibition, % at 10 µM; 1.4% of 360,000 active;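 active means inhibition of 50% or more, scaled per plate between neutral and stimulator controls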
Large screens that a line does not name were inactive. An excerpt weighted towards active compounds, which were near 5.1% of everything screened.

CCOc1ccc(Nc2cc(C)c3ccccc3n2)cc1	NR3A LBD binder 21.5 (no result: TMEM16A act)
COC(=O)c1ccc(NC(=O)Nc2ccc(OC)cc2)cc1	NR3A LBD binder 10.3
CS(=O)(=O)Oc1ccc(Br)c2cccnc12	CRFBP-R2 block 62
CCc1ccc[n+](-c2[nH]c(=O)sc2/C=N/NC([S-])=Nc2ccccc2)c1	CRFR2-BP ag 84.8
CCOc1ccc2noc3c2c1C(=O)c1ccccc1-3	none
Cc1ccc2nc(NC(=O)CCNS(=O)(=O)c3cccs3)sc2c1	none
N#Cc1ccc(OCC(=O)Nc2ccncc2)cc1	none
O=C(COC(=O)c1ccccc1C(=O)c1ccc(Cl)c([N+](=O)[O-])c1)NC1CC1	CRFBP-R2 block 52
Cc1cccc(Cl)c1NC(=O)N1CCCN(c2ncccc2[N+](=O)[O-])CC1	none
c1ccc(-c2sc3ccccc3c2-c2ccc(OCCN3CCCC3)cc2)cc1	none (no result: ANO1 block)
CCCCCCCCCCCCCCCC[n+]1ccc(C(N)=O)cc1	NR3A LBD binder 16
CC(Oc1ccccc1F)C(=O)NNC(=O)Cc1ccc(S(=O)(=O)N2CCOCC2)s1 (stereo unspecified)	none (no result: ANO1 block)
O=C(NC(c1ccc(-c2ccccc2)cc1)c1cnccn1)C1CCN(CCOc2ccc(F)cc2)CC1 (stereo unspecified)	none (no result: CRFR2-BP ag, CRFBP-R2 block, NR3A LBD binder, TMEM16A act, ANO1 block)
Cc1[nH]c2ccccc2c1C(=O)CSC(=S)N1CCOCC1	NR3A LBD binder 14
Cc1cc(C)nc(N/N=C/c2sccc2C)n1	none
O=C(/C=C/c1ccc(Br)cc1)c1ccc(NC(=O)c2ccco2)cc1	NR3A LBD binder 24
CCOc1ccc(NS(=O)(=O)c2cc(C(=O)N3CC(C)OC(C)C3)ccc2C)cc1 (stereo unspecified)	none
Cc1ccc(SCc2c(C(=O)N/N=C/c3ccco3)nnn2-c2nonc2N)cc1	none (no result: NR3A LBD binder, TMEM16A act, ANO1 block)
COc1ccc(-c2ccc3nncn3c2)cn1	none (no result: CRFR2-BP ag, CRFBP-R2 block, NR3A LBD binder, TMEM16A act, ANO1 block)
COc1ccc(NC(=O)Nc2ccc3[nH]ccc3c2)cc1	NR3A LBD binder 34.8
COc1ccc(/C=N/Nc2ccc([N+](=O)[O-])cc2)cc1Cn1cc([N+](=O)[O-])cn1	none
O=C(CSc1nnc2ccccn12)c1ccc(Cl)cc1	none
O=C(NCc1ccccc1Cl)c1cnccc1C(F)(F)F	NR3A LBD binder 12.5
Cc1cc(C)nc(NS(=O)(=O)c2ccc(NC(=O)c3cc(-c4ccccc4)nc4ccccc34)cc2)n1	NR3A LBD binder 19.0
Cc1ccccc1NC(=O)OCc1ccccc1	none
Cc1ccc(C(=O)NCCc2cccc(Cl)c2)cc1[N+](=O)[O-]	none
CCc1nnc(SCC(=O)Nc2ccc(NC(C)=O)cc2)n1-n1cccc1	NR3A LBD binder 18
CC1(C)CC(=O)C=C(NC2CCCCCC2)C1	NR3A LBD binder 11
Cc1cc(C)nc(NS(=O)(=O)c2ccc(NC(=O)Nc3ccccc3F)cc2)n1	NR3A LBD binder 11.3
COc1cc(NS(=O)(=O)c2ccc(NC(=S)NC(=O)/C=C/c3ccc(OC)c(OC)c3)cc2)ncn1	none
O=C(N/N=C/c1ccc(O)cc1O)C(=O)N/N=C/c1ccc(O)cc1O	NR3A LBD binder 36.2
COCCCNC(=S)N1CCN(c2nc(-c3ccc(F)cc3)cs2)CC1	none
O=C(NCCc1c[nH]c2ccccc12)c1ccc(Cl)cc1	NR3A LBD binder 29.2
CC1CCN(C(=O)CCCl)c2ccccc21 (stereo unspecified)	none (no result: ANO1 block)
Cc1cc(C)cc(NC(=O)COC(=O)CCn2c(C)csc2=O)c1	none (no result: ANO1 block)
O=[N+]([O-])c1cc(Br)c(O)c(C=Nc2ccc(N3CCOCC3)cc2)c1	none
C=CCn1c(=O)/c(=C/c2cc(OC)c(OC)c(OC)c2)s/c1=C(/C#N)c1nc2ccccc2n1C	CRFR2-BP ag 62
CC[n+]1c(/C=C/c2c[nH]c3ccccc23)ccc2cc(C)ccc21	CRFR2-BP ag 271 (no result: ANO1 block, MPTP inh)
COc1ccc(S(=O)(=O)N2CCCC2CNC(=O)C(=O)Nc2ccc(F)cc2)cc1 (stereo unspecified)	NR3A LBD binder 11
